From PubChem BioAssay (NCATS)
Records with an inconclusive call do not appear. The source made the active and inactive calls. Calls follow the shape of the dose curve; as a rule, active = well fitted inhibition curve with a large enough effect; inconclusive = small, poorly fitted or top-dose-only effect; inactive = no such curve, though single readings can be large or run the other way.

Test: Primary qHTS for inhibitors of La Crosse Virus (LACV) - induced cell death in SH-SY5Y cells (AID 1508616);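 also: top concentration of the series differs between compounds; higher means more rescue of cells from virus-induced death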
Conditions: SH-SY5Y LACV cytopathicity rescue, ATP luminescence, 6 d; series mostly up to 4.29 µM
From the text: Assay Provider: Karin Peterson Ph.D.
National Institute of Allergy and Infection Diseases, National Institute of Health
La Crosse Virus (LACV) is a California serogroup mosquito-borne arbovirus, family Peribunyaviridae, which is an endemic pathogen in North America and can induce a rare, life-threatening neurological disease in children. LACV was first isolated in the early 1960s, from a summer "rural encephalitis" case in La Crosse, Wisconsin, USA. Since then, LACV encephalitis cases have been found in more than twenty states, with most cases in the Mississippi and Ohio River basins. The life cycle of LACV is maintained between the vector, the eastern tree-hole mosquito Aedes triseriatus, and vertebrate hosts including eastern gray squirrels (Sciurus carolinensis) and chipmunks (Tamiasstriatus grinseus). […] Most LACV infections in humans are asymptomatic or induce mild clinical symptoms of fever, headache, lethargy and vomiting. However, in some cases LACV can cause severe neuroinvasive disease, including encephalitis, meningitis, and meningoencephalitis, requiring hospitalization. To date, there is neither a licensed vaccine nor a Food and Drug Administration (FDA) approved antiviral therapy available to prevent or treat LACV encephalitis. The primary treatment for viral encephalitis is palliative care due to the lack of therapeutics. In the current study, we conducted a screen of 4,096 FDA approved and bioactive small molecules against LACV, by screening for rescue of LACV-induced cell death in SH-SY5Y cells.
LACV-induced cytopathicity assay
SEQUENCE No. (1,2, 3, etc.); […] (e.g., Cells, Incubation, Reagent, etc.); VALUE and DESCRIPTION.
1. Reagent; 2 uL; Cell solution.
3. Compounds; 23nL; Compound library
4. Reagent; 12 uL; LACV virus
6. Reagent; 24 uL; ATPLite (PerkinElmer)
7. Time; 5 min; Room temperature
8. Detection; Luminescence; View
NOTES (numbers refer to sequence above)
1. Seed 6000 SH-SY5Y cells (ATCC CRL-2266) in 2 microL/well media (DMEM/F12 10% FBS, 1x L-Glutamine, 1x Pyruvate, 1x NEAA, 1x Pen/Strep) in 384-well assay plates (tissue culture treated, white, solid bottom).
2. Incubate at 37 degrees C with 5% CO2 for 24 hr.
3. Dispense 23 nL/well compounds in DMSO via pin transfer.
4. Dispense 12 microL/well of LACV (LACV/human/1978) in media at 0.01 MOI.
5. Incubate at for 6 days at 37C 5% CO2
6. Dispense 24 microL/well of ATPLite 1step Luminescence assay system (PerkinElmer).
7. Incubate for 5 min at room temperature.
8. Read luminescence signal (Viewlux plate reader, PerkinElmer). Data was normalized with DMSO control wells containing LACV as 0%, and DMSO control wells without virus as 100%.
In the case of `CCCCNC(=O)NS(=O)(=O)c1ccc(N)cc1`, the outcome is reported as “inactive”.
With `COc1ccccc1N1CCN(CCCCNC(=O)c2ccc(-c3ccc(C(C)=O)cc3)cc2)CC1` the outcome was “inactive”.
With `CNCCc1ccccn1` the outcome was “inactive”.
For `CC(=O)NC(=O)c1ccccc1O`, the outcome was “inactive”.
For `CO[C@]12C[C@@H](COC(=O)c3cncc(Br)c3)CN(C)[C@@H]1Cc1cn(C)c3cccc2c13`, the outcome was “inactive”.
For `CC(C)n1c(/C=C/[C@@H](O)C[C@@H](O)CC(=O)O)c(-c2ccc(F)cc2)c2ccccc21`, the outcome was “inactive”.
With `C/C=C/c1ccc(O)c(OC)c1` the outcome was “inactive”.
With `OCCOCCN1CCN(C2=Nc3ccccc3Sc3ccccc32)CC1` the outcome was “inactive”.
In the case of `O=S(=O)(O)c1ccc(O)cc1`, the outcome is reported as “inactive”.
In the case of `CCCCNc1ccc(C(=O)OCCOCCOCCOCCOCCOCCOCCOCCOCCOC)cc1`, the outcome is reported as “inactive”.
For `O=C1[C@H](CC[C@H](O)c2ccc(F)cc2)[C@@H](c2ccc(O)cc2)N1c1ccc(F)cc1`, the outcome was “inactive”.
With `Clc1cccc(C(c2ccc3nc[nH]c3c2)n2ccnc2)c1` (stereo not given) the outcome was “inactive”.
In the case of `C[N+]12CCC(CC1)C(OC(=O)C(O)(c1ccccc1)c1ccccc1)C2` (stereo not given), the outcome is reported as “inactive”.
For `C#C[C@]1(O)CC[C@H]2[C@@H]3CCc4cc(OC)ccc4[C@H]3CC[C@@]21C`, the outcome was “inactive”.
In the case of `CC(C)(C)NCC(O)COc1cccc2c1C[C@H](O)[C@H](O)C2` (stereo not given in full), the outcome is reported as “inactive”.
With `CN(CCCN1c2ccccc2CCc2ccccc21)CC(=O)c1ccc(Cl)cc1` the outcome was “inactive”.
With `CC(O)Cn1cnc2c1c(=O)n(C)c(=O)n2C` (stereo not given) the outcome was “inactive”.
For `Oc1c(Cl)cc(Cl)c(Cl)c1Cc1c(O)c(Cl)cc(Cl)c1Cl`, the outcome was “inactive”.
For `O=C(O)CCc1nc2ccccc2[nH]1`, the outcome was “inactive”.
With `CC(C)Cc1ccc(CC(=O)O)cc1` the outcome was “inactive”.
In the case of `CC(=O)OC[C@H]1O[C@@H](n2ncc(=O)[nH]c2=O)[C@H](OC(C)=O)[C@@H]1OC(C)=O`, the outcome is reported as “inactive”.
For `O=C(O)Cc1csc(-c2ccc(Cl)cc2)n1`, the outcome was “inactive”.
For `O=C1C(CCS(=O)c2ccccc2)C(=O)N(c2ccccc2)N1c1ccccc1` (stereo not given), the outcome was “inactive”.
For `CC(=C(CCOC(=O)C(C)C)SSC(CCOC(=O)C(C)C)=C(C)N(C=O)Cc1cnc(C)nc1N)N(C=O)Cc1cnc(C)nc1N`, the outcome was “inactive”.
In the case of `Cc1ccccc1OCC(O)CO` (stereo not given), the outcome is reported as “inactive”.
In the case of `CCOC(=O)C(C#N)=C(c1ccccc1)c1ccccc1`, the outcome is reported as “inactive”.
With `CCCCCCCCCCCCSCCOCCO` the outcome was “inactive”.
In the case of `CC(=O)OCC(=O)[C@H]1CC[C@H]2[C@@H]3CCC4=CC(=O)CC[C@]4(C)[C@H]3CC[C@]12C`, the outcome is reported as “inactive”.
With `CC(C)NCC(O)c1ccc2ccccc2c1` (stereo not given) the outcome was “inactive”.
In the case of `CN(C)CCOC(c1ccc(Cl)cc1)c1ccccn1` (stereo not given), the outcome is reported as “inactive”.
For `CCCCCCCCCCCCCC[N+](C)(C)Cc1ccccc1`, the outcome was “inactive”.
With `CCN(CC)CCNc1ccc(CO)c2sc3ccccc3c(=O)c12` the outcome was “inactive”.
With `NCCNC(=O)c1ccc(Cl)cn1` the outcome was “inactive”.
With `CCCCOC(=O)CC(CC(=O)OCCCC)(OC(C)=O)C(=O)OCCCC` the outcome was “inactive”.
In the case of `CC(=O)Oc1ccc(C)cc1`, the outcome is reported as “inactive”.
For `COc1cc(C)nc(-n2nc(C)cc2OC)n1`, the outcome was “inactive”.
For `O=C1c2cccc3c2[C@H](CCC3)CN1[C@@H]1CN2CCC1CC2`, the outcome was “inactive”.
For `CC(C)CCCC(C)N` (stereo not given), the outcome was “inactive”.
In the case of `CCCCCCCCCCCCCCC[C@H](O)[C@@H](N)CO`, the outcome is reported as “inactive”.
In the case of `CCOc1cc(OCC)c(C(=O)CCC(=O)O)cc1OCC`, the outcome is reported as “inactive”.
